# Results from the supplement of paper PMC10338343.
# ± gives the standard deviation.
# Tests used:
# [1] = system: MILI (PIWIL2) piRISC loaded with L1MC piRNA (26 nt); experiment: pre-steady-state target cleavage rate (min^-1); guide: L1MC piRNA 5'p-UAACUAAAUACUAUGCAAGCUGUAGG; higher = faster piRNA-guided slicing of the target;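 also: 1 nM active piRISC with 0.1 nM target library at 33 °C single turnover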
# Summary of the method: (§1)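 A transcribed, DNA-blocked target RNA library […] was incubated at 33 °C for 0–8 or 0–960 min with 1 nM active affinity-purified piRISC carrying one synthetic guide, in HEPES–potassium acetate buffer with or without 500 nM GTSF1 partner protein. Uncleaved targets were then sequenced and normalised to depth and to weakly complementary targets. Data from three trials were pooled, with k3 capped at 0.0001 min^-1, and a burst-and-steady-state fit yielded the pre-steady-state cleavage rate.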
# [2] = system: EfPiwi piRISC loaded with L1MC piRNA (26 nt); experiment: pre-steady-state target cleavage rate (min^-1); auxiliary factor: 500 nM Ephydatia muelleri Gtsf1; guide: L1MC piRNA 5'p-UAACUAAAUACUAUGCAAGCUGUAGG; MIWI and MILI are mouse PIWI proteins and EfPiwi is from a freshwater sponge; tags in brackets are library labels; higher = faster piRNA-guided slicing of the target
# Summary of the method: as §1
# [3] = auxiliary factor: 500 nM mouse GTSF1
# [4] = auxiliary factor: none (no GTSF1)
sequence,measurement,setting,value
UCCUGGAACACUUGCAUAGUAUUUAGUUA,pre-steady-state target cleavage rate,[1]; [3],0.194 ± 0.017
same,pre-steady-state target cleavage rate,[1]; [4],0.00651 ± 0.0021
same,pre-steady-state target cleavage rate,[2],0.0107 ± 0.0034
UCCUGGAUGUCCUUUGCAUAGUAUUUAGUUA,pre-steady-state target cleavage rate,[1]; [3],0.0866 ± 0.015
same,pre-steady-state target cleavage rate,[1]; [4],0.0072 ± 0.0024
same,pre-steady-state target cleavage rate,[2],0.00785 ± 0.0043
UCCUGGUACAGCAUGCAAAGUAUUUAGUUA,pre-steady-state target cleavage rate,[1]; [3],0.119 ± 0.014
same,pre-steady-state target cleavage rate,[1]; [4],0.0117 ± 0.0036
same,pre-steady-state target cleavage rate,[2],0.00646 ± 0.0023
UCCUGGAACAGCUGCAUAGUAUUUAGUUA,pre-steady-state target cleavage rate,[1]; [3],0.279 ± 0.021
same,pre-steady-state target cleavage rate,[1]; [4],0.0069 ± 0.0026
same,pre-steady-state target cleavage rate,[2],0.0362 ± 0.0095
UCCUGGUAGUGCUUGCAUAGUAUUUAGUUA,pre-steady-state target cleavage rate,[1]; [3],0.184 ± 0.018
same,pre-steady-state target cleavage rate,[1]; [4],0.00947 ± 0.0025
same,pre-steady-state target cleavage rate,[2],0.0152 ± 0.0047
UCCUGGAUGAGUUUGCAUAGUAUUUAGUUA,pre-steady-state target cleavage rate,[1]; [3],0.17 ± 0.023
same,pre-steady-state target cleavage rate,[1]; [4],0.0059 ± 0.0028
same,pre-steady-state target cleavage rate,[2],0.0219 ± 0.006
UCCUGGUUCAGCUUGCUUAGUAUUUAGUUA,pre-steady-state target cleavage rate,[1]; [3],0.199 ± 0.017
same,pre-steady-state target cleavage rate,[1]; [4],0.0104 ± 0.003
same,pre-steady-state target cleavage rate,[2],0.0145 ± 0.0054
UCCUCCUACACCUUGCAUAGUAUAUAGUUA,pre-steady-state target cleavage rate,[1]; [3],0.199 ± 0.028
same,pre-steady-state target cleavage rate,[1]; [4],0.00295 ± 0.0027
same,pre-steady-state target cleavage rate,[2],0.00711 ± 0.0039
UCCUCCUACAGCUUGCUUAGUAUUUAGUAA,pre-steady-state target cleavage rate,[1]; [3],0.203 ± 0.017
same,pre-steady-state target cleavage rate,[1]; [4],0.0037 ± 0.0021
same,pre-steady-state target cleavage rate,[2],0.00594 ± 0.0027
UCCUGCUACACCUUGGAUAGUAUUUAGUUA,pre-steady-state target cleavage rate,[1]; [3],0.122 ± 0.021
same,pre-steady-state target cleavage rate,[1]; [4],0.00552 ± 0.0022
same,pre-steady-state target cleavage rate,[2],0.00538 ± 0.0021
UCCUGGUAGAGCUUGCAUAGUAUUUAGUAA,pre-steady-state target cleavage rate,[1]; [3],0.206 ± 0.013
same,pre-steady-state target cleavage rate,[1]; [4],0.0096 ± 0.0028
same,pre-steady-state target cleavage rate,[2],0.00742 ± 0.0038
UCCUGGAUCAGGUUGCAAAGUAUUUAGUUA,pre-steady-state target cleavage rate,[1]; [3],0.121 ± 0.011
same,pre-steady-state target cleavage rate,[1]; [4],0.00902 ± 0.0027
same,pre-steady-state target cleavage rate,[2],0.0172 ± 0.0054
UCCUGCUACAGCUGGCAUAGUAUUUAGUUA,pre-steady-state target cleavage rate,[1]; [3],0.293 ± 0.019
same,pre-steady-state target cleavage rate,[1]; [4],0.00759 ± 0.0024
same,pre-steady-state target cleavage rate,[2],0.00937 ± 0.0024
UCCUGGAUGUGCUAUGCAUAGUAUUUAGUUA,pre-steady-state target cleavage rate,[1]; [3],0.141 ± 0.018
same,pre-steady-state target cleavage rate,[1]; [4],0.0069 ± 0.0024
same,pre-steady-state target cleavage rate,[2],0.0103 ± 0.0036
UCCUGCUACAGCUUGAAUAGUAUUUAGUUA,pre-steady-state target cleavage rate,[1]; [3],0.22 ± 0.013
same,pre-steady-state target cleavage rate,[1]; [4],0.00812 ± 0.002
same,pre-steady-state target cleavage rate,[2],0.0179 ± 0.0045
UCCUCCUACAGCAUGCAUAGUAUUUUGUUA,pre-steady-state target cleavage rate,[1]; [3],0.143 ± 0.02
same,pre-steady-state target cleavage rate,[1]; [4],0.00296 ± 0.0027
same,pre-steady-state target cleavage rate,[2],0.00297 ± 0.0021
UCCUGGAUCAGGUUGGAUAGUAUUUAGUUA,pre-steady-state target cleavage rate,[1]; [3],0.164 ± 0.013
same,pre-steady-state target cleavage rate,[1]; [4],0.0112 ± 0.0027
same,pre-steady-state target cleavage rate,[2],0.00425 ± 0.003
UCCUCCUACUCGUUGCAUAGUAUUUAGUAA,pre-steady-state target cleavage rate,[1]; [3],0.176 ± 0.024
same,pre-steady-state target cleavage rate,[1]; [4],0.00408 ± 0.0019
same,pre-steady-state target cleavage rate,[2],0.00477 ± 0.0029
UCCUGGUACAGCUUGCAUCGUAUUUAGUUA,pre-steady-state target cleavage rate,[1]; [3],0.0739 ± 0.014
same,pre-steady-state target cleavage rate,[1]; [4],0.00985 ± 0.0037
same,pre-steady-state target cleavage rate,[2],0.00642 ± 0.0025
UCCUGGUACAGGAUGCAUAGUAUUUAGUAA,pre-steady-state target cleavage rate,[1]; [3],0.172 ± 0.021
same,pre-steady-state target cleavage rate,[1]; [4],0.00595 ± 0.002
same,pre-steady-state target cleavage rate,[2],0.00412 ± 0.002
UCCUGGAUGUCCUUGCAUAUUAUUUAGUUA,pre-steady-state target cleavage rate,[1]; [3],0.038 ± 0.011
same,pre-steady-state target cleavage rate,[1]; [4],0.0028 ± 0.0027
same,pre-steady-state target cleavage rate,[2],0.00283 ± 0.0025
UCCUCCUACAGCUUGCAUUGUUUUUAGUUA,pre-steady-state target cleavage rate,[1]; [3],0.0161 ± 0.0055
same,pre-steady-state target cleavage rate,[1]; [4],0.0039 ± 0.002
same,pre-steady-state target cleavage rate,[2],0.00277 ± 0.0025
UCCUCCUACUGCUUGCAUAGUAAUUAGUUA,pre-steady-state target cleavage rate,[1]; [3],0.2 ± 0.014
same,pre-steady-state target cleavage rate,[1]; [4],0.00554 ± 0.0017
same,pre-steady-state target cleavage rate,[2],0.0119 ± 0.0043
UCCUGGUACAGCUUGCAUAGUAUCUAGUUA,pre-steady-state target cleavage rate,[1]; [3],0.156 ± 0.029
same,pre-steady-state target cleavage rate,[1]; [4],0.00431 ± 0.0025
same,pre-steady-state target cleavage rate,[2],0.004 ± 0.0021
UCCUCCUACAGCUUGUAUAGUAUUUAGUUA,pre-steady-state target cleavage rate,[1]; [3],0.305 ± 0.018
same,pre-steady-state target cleavage rate,[1]; [4],0.00822 ± 0.0025
same,pre-steady-state target cleavage rate,[2],0.143 ± 0.033
UCCUGGUACAGCUAGCAAAGUAUUUAGUUA,pre-steady-state target cleavage rate,[1]; [3],0.102 ± 0.013
same,pre-steady-state target cleavage rate,[1]; [4],0.0127 ± 0.0033
same,pre-steady-state target cleavage rate,[2],0.00688 ± 0.0029
UCCUGGAACAGCUUACAUAGUAUUUAGUUA,pre-steady-state target cleavage rate,[1]; [3],0.223 ± 0.018
same,pre-steady-state target cleavage rate,[1]; [4],0.00953 ± 0.0027
same,pre-steady-state target cleavage rate,[2],0.0502 ± 0.012
UCCUCCUACUGCUUGCAUAGUAUUUUGUUA,pre-steady-state target cleavage rate,[1]; [3],0.0977 ± 0.016
same,pre-steady-state target cleavage rate,[1]; [4],0.00448 ± 0.0018
same,pre-steady-state target cleavage rate,[2],0.0111 ± 0.0044
UCCUGGAACAGCUUGAAUAGUAUUUAGUUA,pre-steady-state target cleavage rate,[1]; [3],0.243 ± 0.023
same,pre-steady-state target cleavage rate,[1]; [4],0.00657 ± 0.0025
same,pre-steady-state target cleavage rate,[2],0.0656 ± 0.017
UCCUGCUACAGGUUGCAUACUAUUUAGUUA,pre-steady-state target cleavage rate,[1]; [3],0.0385 ± 0.0068
same,pre-steady-state target cleavage rate,[1]; [4],0.00412 ± 0.002
same,pre-steady-state target cleavage rate,[2],0.00621 ± 0.0019
UCCUGGAACAGCGUUGCAUAGUAUUUAGUUA,pre-steady-state target cleavage rate,[1]; [3],0.203 ± 0.017
same,pre-steady-state target cleavage rate,[1]; [4],0.0103 ± 0.0025
same,pre-steady-state target cleavage rate,[2],0.0162 ± 0.0046
UCCUGGAUGUCGGUGCAUAGUAUUUAGUUA,pre-steady-state target cleavage rate,[1]; [3],0.0897 ± 0.011
same,pre-steady-state target cleavage rate,[1]; [4],0.00862 ± 0.0023
same,pre-steady-state target cleavage rate,[2],0.00511 ± 0.0033
UCCUGGAACGAGCUUGCAUAGUAUUUAGUUA,pre-steady-state target cleavage rate,[1]; [3],0.239 ± 0.024
same,pre-steady-state target cleavage rate,[1]; [4],0.00792 ± 0.0025
same,pre-steady-state target cleavage rate,[2],0.00926 ± 0.0022
UCCUGCUACAGCUUGCCUAGUAUUUAGUUA,pre-steady-state target cleavage rate,[1]; [3],0.222 ± 0.015
same,pre-steady-state target cleavage rate,[1]; [4],0.0074 ± 0.0022
same,pre-steady-state target cleavage rate,[2],0.00702 ± 0.0018
UCCUGGAUGAGCUAGCAUACUAUUUAGUUA,pre-steady-state target cleavage rate,[1]; [3],0.0848 ± 0.017
same,pre-steady-state target cleavage rate,[1]; [4],0.00398 ± 0.0027
same,pre-steady-state target cleavage rate,[2],0.00286 ± 0.002
UCCUCGUACAGGUUGCAUAGUAUUUAGUUA,pre-steady-state target cleavage rate,[1]; [3],0.249 ± 0.01
same,pre-steady-state target cleavage rate,[1]; [4],0.00988 ± 0.0022
same,pre-steady-state target cleavage rate,[2],0.0399 ± 0.0088
UCCUGGUACAGCAUGCUUAGUAUUUAGUUA,pre-steady-state target cleavage rate,[1]; [3],0.208 ± 0.025
same,pre-steady-state target cleavage rate,[1]; [4],0.0118 ± 0.0026
same,pre-steady-state target cleavage rate,[2],0.00778 ± 0.0028
UCCUGGAACAGCUUGCAUUGUAUUUAGAUA,pre-steady-state target cleavage rate,[1]; [3],0.149 ± 0.019
same,pre-steady-state target cleavage rate,[2],0.00313 ± 0.0017
UCCUCCUACAGCAUGCAUAGUAAUUAGUUA,pre-steady-state target cleavage rate,[1]; [3],0.251 ± 0.024
same,pre-steady-state target cleavage rate,[1]; [4],0.00544 ± 0.0019
same,pre-steady-state target cleavage rate,[2],0.0115 ± 0.0038
UCCUGGAUGUGCUUGCAUAGUAUUUAGUUU [g2:g20:cont:t1U],pre-steady-state target cleavage rate,[1]; [3],0.158 ± 0.016
same,pre-steady-state target cleavage rate,[1]; [4],0.0103 ± 0.0037
same,pre-steady-state target cleavage rate,[2],0.052 ± 0.017
UCCUGGAUCAGCAUGCAUAGUAUUUACAAA,pre-steady-state target cleavage rate,[1]; [3],0.0991 ± 0.019
same,pre-steady-state target cleavage rate,[2],0.00615 ± 0.0038
UCCUCCUACAGCAUGCAUAGUAUUUAGAUA,pre-steady-state target cleavage rate,[1]; [3],0.176 ± 0.027
same,pre-steady-state target cleavage rate,[2],0.00452 ± 0.0019
UCCUGCUACAGCUUGCAUAGUAUUUAAUUA,pre-steady-state target cleavage rate,[1]; [3],0.126 ± 0.03
same,pre-steady-state target cleavage rate,[2],0.00612 ± 0.0025
UCCUCCUACAGCUACGAUAGUAUUUAGUUA,pre-steady-state target cleavage rate,[1]; [3],0.232 ± 0.015
same,pre-steady-state target cleavage rate,[2],0.00503 ± 0.0031
UCCUGGAUGUCGAAGGAAAGUAUUUAGUUA,pre-steady-state target cleavage rate,[1]; [4],< 0.0001
same,pre-steady-state target cleavage rate,[2],< 0.0001
UCCUGCUACAGCAUGCAUAGUAUUUAGAAA,pre-steady-state target cleavage rate,[1]; [3],0.188 ± 0.041
same,pre-steady-state target cleavage rate,[2],0.00416 ± 0.0014
UCCUCCUACAGCAUGCAUAGUAUUUACUUA,pre-steady-state target cleavage rate,[1]; [3],0.16 ± 0.022
same,pre-steady-state target cleavage rate,[1]; [4],0.00307 ± 0.0026
same,pre-steady-state target cleavage rate,[2],0.00211 ± 0.0017
